The source of these data is PubChem BioAssay AID686978 (National Center for Advancing Translational Sciences (NCATS), 2013).

In all, about 420,000 compounds went through this assay and about 64,000 (15%) were called active. About 27% were inconclusive and are not listed. Calls come from the whole dose curve; as a rule, active = well fitted inhibition curve with a large enough effect; inconclusive = small, poorly fitted or top-dose-only effect; inactive = flat fitted curve, though single readings scatter. A selection follows. Where a call stands in place of a potency, no number is given.
Potency is the fitted concentration of half-maximal effect.

The assay can be described thus: qHTS for Inhibitors of human tyrosyl-DNA phosphodiesterase 1 (TDP1): qHTS in cells in absence of CPT. Note: nearly all actives have a fitted effect of over 55% in size. Conditions: DT40 Tdp1-/- hTDP1 cells, no CPT, ATP luminescence, 48 h; activity change, negative = growth inhibition: at 46.2 µM (top of the series). In short, it runs like this: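 A cellular qHTS used chicken DT40 cells lacking endogenous Tdp1 but carrying stably transfected human TDP1. Compounds were applied without camptothecin, and cell growth kinetics were judged by ATP-dependent luminescence after ≥48 hr.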
On the technique in general: Quantitative high-throughput screening tests each substance at several concentrations.
Turning to `COc1cccc(NC(=O)COC(=O)CCOc2ccccc2OC)c1`, the Potency entry is “inactive”. The value for `CCOc1ccc(C(=O)Nc2cccc(SC)c2)cc1` was 9.2 µM (active); that for `Cc1cc(Cl)ccc1NC(=S)NCCCN1CCCC1=O` was “inactive”. Take `O=C(COC(=O)/C=C/c1cccc(Cl)c1)NCCc1ccccc1`: the Potency entry was “inactive”. As for `C=CCSc1nnc(Cn2c(=O)sc3ccccc32)n1C`, the Potency entry was “inactive”. With `O=C(Nc1ccc(Br)cn1)c1ccc([N+](=O)[O-])o1`, the Potency is 5.17 µM (active). The value for `COc1ccc(CCNc2nc3c(-c4cccc(F)c4)nnn3c3ccccc23)cc1OC` was “inactive”; that for `O=C(CSc1ccc(-c2ccco2)nn1)NCc1ccc2c(c1)OCO2` was “inactive”; that for `Cc1ccc(/C=N/NC(=O)Cn2ccc(C(F)(F)F)n2)o1` was “inactive”. The value for `COc1ccc(-n2nc3c(c2NC(=O)Cc2cccc(C)c2)CS(=O)C3)cc1` (centres undefined) was “inactive”; that for `Cc1ccc(CSCC2Nc3ccc(C(=O)N4CCN(c5ccc(F)cc5)CC4)cc3NC2=O)cc1` (centres undefined) was 16.4 µM (active); that for `CCc1ccccc1NC1c2ccccc2C(=O)N1c1cccnc1` (centres undefined) was “inactive”. The value for `CCOC(=O)c1oc2c(CN3CCN(CCO)CC3)c(O)c(CC)cc2c(=O)c1-c1nc2ccccc2s1` was “inactive”; that for `c1ccc(-c2nnc3n2NC(c2ccc4c(c2)OCO4)S3)cc1` (centres undefined) was “inactive”; that for `COC(=O)C1=C(C)NC(=O)CC1c1ccccc1OC` (centres undefined) was “inactive”. Take `CCOc1ccc(CCN2C(=O)C(=O)N([C@@H](Cc3ccc(O)cc3)CN3CCC[C@H]3CN3C(=O)C(=O)NC[C@@H]3CC(C)C)C[C@@H]2Cc2ccccc2)cc1`: the Potency entry was “inactive”. The value for `CCN(C(=O)CSc1nnc(-c2ccc(OC(F)F)cc2)n1N)C1CCS(=O)(=O)C1` (centres undefined) was “inactive”.

For `O=C(Nc1cccn(Cc2c(Cl)cccc2Cl)c1=O)c1ccc(Cl)cc1`, the Potency result is “inactive”. The value for `C#CCCOC(=O)N1C2=NC(C(=O)OC)=C(C(=O)OC)[C@@H]3N(C)c4ccc(OC)cc4[C@]23C[C@H]1C(=O)OC` was “inactive”; that for `Cc1ccc(C)c(NC(=O)C(c2ccccc2)N2CCN(CC(=O)NC3CC3)CC2)c1` (centres undefined) was “inactive”. For the compound `COc1ccc(C(=O)OCc2cc(=O)n3ccsc3n2)cc1F`, the Potency result was “inactive”. The value for `NC(=O)C1CCN(C(=O)c2cc(S(=O)(=O)N3CCN(c4ccccc4)CC3)ccc2Cl)CC1` was 6.51 µM (active); that for `COC(=O)[C@@H](NC(=O)Nc1cc(Cl)ccc1C)C(C)C` was “inactive”. The value for `O=C(c1ccco1)N1CCN(C(=O)C2CC(c3ccc(F)cc3)=NO2)CC1` (centres undefined) was “inactive”; that for `CCC1CCCCN1CCNC(=O)c1[nH]c(C)c(C(C)=O)c1C` (centres undefined) was “inactive”. The value for `O=C(c1cccc(Br)c1)N1CCN(Cc2cc(=O)n3nc(-c4ccccc4)sc3n2)CC1` was “inactive”. For the compound `CCCCC1S/C(=N/N=C/c2cccs2)NC1=O` (centres undefined), the Potency was 18.4 µM (active). The value for `CCCS(=O)(=O)N1CCC(C(=O)NCCCN(C)Cc2ccccc2)CC1` was “inactive”; that for `CCC(C(=O)N1CCN(S(=O)(=O)c2sc(C(=O)O)c(C)c2C(=O)O)CC1)c1ccccc1` (centres undefined) was “inactive”. The value for `COc1cc2ccccc2cc1C(=O)Nc1ccncc1` was “inactive”; that for `COc1ccc(/C=C/c2ccccn2)cc1OC` was 12.6 µM (active). The value for `O=C(NCc1ccco1)C1CCCN(S(=O)(=O)c2cnc[nH]2)C1` (centres undefined) was “inactive”; that for `COc1ccccc1OCCC(=O)OCC(=O)NC(=O)NC(C)(C)C` was “inactive”; that for `O=C(CCS(=O)(=O)c1cc(Br)cc2c1N(C(=O)C1CC1)CC2)Nc1ccc(C(F)(F)F)cc1` was “inactive”. `CC(=O)c1sc(N)nc1C`: the Potency result is “inactive”. The value for `CS(=O)(=O)N1CCC2(CC1)CN(c1ccncc1)C2` was “inactive”; that for `O=C(CSc1nnnn1C1CCCC1)Nc1ccc2c(c1)OCCO2` was “inactive”; that for `CCOC(=O)C1CCN(c2csc3ccc(C)cc3c2=O)CC1` was “inactive”. The value for `Cc1cccc(OCCC(=O)Nc2cc(S(=O)(=O)N3CCCCC3)ccc2N2CCOCC2)c1` was 20.6 µM (active); that for `Cc1ccc(C)c(NC(=O)COC(=O)CSc2ccccc2)c1` was “inactive”. The value for `CCOc1cc(/C=N/O)cc(Br)c1OC` was “inactive”; that for `O=C(O)CCc1cccnc1` was “inactive”. For the compound `CCc1ccccc1NC(=O)c1cnn(-c2ccc(F)cc2)c1C1CCNCC1`, the Potency result is “inactive”.

Consider `O=C(CN1CCN(Cc2ccccc2)CC1)NC(c1ccccc1)c1ccccc1`, for which the Potency was 23.1 µM (active). The value for `COc1ccc(NC(=S)N2CCc3cc(OC)c(OC)cc3C2)cc1` was “inactive”; that for `Cn1c(=N)n(CC(O)c2ccccc2)c2ccccc21` (centres undefined) was “inactive”.

Regarding `COc1ccc(NC(=O)C(Br)C(C)C)cc1` (centres undefined), the Potency entry was “inactive”. The value for `Cc1ccc(C)c(NC(=O)CSc2nc3c(oc4ccccc43)c(=O)n2-c2ccccc2)c1` was 10.3 µM (active).

On to `CCCCC(=O)N(C)c1c(CC)nc2c(OCc3ccc(Cl)cc3Cl)cccn12`, for which the Potency is 9.2 µM (active).

For the compound `Cn1c(=O)c2c(SCC(=O)N3CCc4ccccc43)nc(-c3ccc(Cl)cc3)nc2n(C)c1=O`, the Potency result was “inactive”.

As for `Cc1noc(NS(=O)(=O)c2ccc(N3CC(O)=C(c4ccccc4)C3=N)cc2)c1C`, the Potency result was “inactive”. `Cc1cccc(CCNS(=O)(=O)c2ccc3c(c2)NC(=O)CO3)c1`: the Potency entry is “inactive”. `S=c1[nH]nc2c3c4c(sc3ncn12)CCCC4`: the Potency result was “inactive”.

As to `COc1ccc(N2C(=O)C(O)C2c2ccc(C)cc2)cc1` (centres undefined), the Potency entry was “inactive”. Consider `CC(=O)Nc1ccc2c3c(ccc([N+](=O)[O-])c13)CC2`, for which the Potency entry is “inactive”. The value for `Cc1nn(CC(=O)N2CCCCC2)c(=O)c2nn(-c3ccccc3)c(C)c12` was “inactive”; that for `NC(c1csc(NC(=O)Nc2cccc(C(F)(F)F)c2)n1)C1CCCCC1` (centres undefined) was 20.6 µM (active). The value for `CC(Sc1nnc(C2CC2)n1C1CC1)C(=O)Nc1ccc(C(N)=O)cc1` (centres undefined) was “inactive”. The value for `Cc1cc(NC(=O)Cn2nc(C(F)(F)F)c3c2CCCC3)no1` was “inactive”; that for `COc1ccc(N(CC(=O)Nc2cc(OC)ccc2OC)S(=O)(=O)c2c(C)noc2C)cc1` was 23.1 µM (active); that for `COc1ccc(C(=O)COC(=O)Cn2cnc3c2c(=O)n(C)c(=O)n3C)c(OC)c1` was “inactive”. As for `CCC(CC)c1nnc(NS(=O)(=O)Cc2ccccc2)s1`, the Potency result is “inactive”.

On to `Cc1cc(Br)ccc1NC(=O)C1CCCO1` (centres undefined), for which the Potency entry is “inactive”.

As to `Cc1cccc(C(=O)OC(C)CN2CCN(C)CC2)c1` (centres undefined), the Potency result was “inactive”. As for `CCOC(=O)Cc1csc(SCc2cc(=O)oc3cc(O)ccc23)n1`, the Potency was 13 µM (active). The value for `COc1ccc(C2OC(=O)CC2C(=O)NC(C)C)cc1` (centres undefined) was “inactive”. `C/C=C(/C)C(=O)OC1Cc2c(ccc3ccc(=O)oc23)OC1(C)C` (centres undefined): the Potency result was “inactive”. On to `CCCCCc1c(Cc2ccccc2)ncn1CCc1ccccc1OC`, for which the Potency is 2.59 µM (active). The value for `CCOc1ccc(S(=O)(=O)N(CC(=O)NCC(F)(F)F)Cc2ccco2)cc1` was “inactive”; that for `C=CCOC(=O)C1=C(C)OC(N)=C(C#N)C1c1ccc(F)cc1` (centres undefined) was 29.1 µM (active); that for `COc1ccc(NC(=O)N(C)C[C@H]2Oc3ncc(C#C[C@@H](C)O)cc3C(=O)N([C@H](C)CO)C[C@H]2C)cc1` was “inactive”. The value for `O=C(CC(NCc1cccnc1)C(=O)O)Nc1ccc(O)cc1` (centres undefined) was “inactive”. The value for `C/C(=N\NC(=O)COc1ccc(C)cc1[N+](=O)[O-])c1ccc2c(c1)OCCO2` was “inactive”; that for `CCCCCc1c(-c2ccc(OC)c(OC)c2)ncn1CCc1ccccc1OC` was 2.59 µM (active).
